# According to PubChem BioAssay (Tox21):
# Inconclusive results are not listed. Activity calls are given as the source filed them. The call rests on the fitted dose curve.
# Biological target: Retinoic acid receptor RXR-alpha (Homo sapiens) (UniProt P19793)
# Assay: qHTS assay to identify small molecule agonists of the RXR signaling pathway (AID 1159527); further: nearly all actives have a fitted effect of over 35% in size
# Settings: HEK293T RXRa-UAS-bla, beta-lactamase ratio, 16 h; series mostly up to 76.8 µM; activation: at the top concentration
# Outline: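 Fluorescence ratio readout (460 vs 530 nm) from GeneBLAzer RXR-alpha HEK 293T cells after 16 hr compound treatment; cells seeded 5 hr beforehand in low-serum, charcoal-stripped medium.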
# On the % scale 0 is the no-effect control and ±100 the full control effect; potency means the concentration at half of the fitted maximal effect.
# Retinoic acid receptor RXR-alpha (Homo sapiens), sequence (P19793 whole entry, looked up): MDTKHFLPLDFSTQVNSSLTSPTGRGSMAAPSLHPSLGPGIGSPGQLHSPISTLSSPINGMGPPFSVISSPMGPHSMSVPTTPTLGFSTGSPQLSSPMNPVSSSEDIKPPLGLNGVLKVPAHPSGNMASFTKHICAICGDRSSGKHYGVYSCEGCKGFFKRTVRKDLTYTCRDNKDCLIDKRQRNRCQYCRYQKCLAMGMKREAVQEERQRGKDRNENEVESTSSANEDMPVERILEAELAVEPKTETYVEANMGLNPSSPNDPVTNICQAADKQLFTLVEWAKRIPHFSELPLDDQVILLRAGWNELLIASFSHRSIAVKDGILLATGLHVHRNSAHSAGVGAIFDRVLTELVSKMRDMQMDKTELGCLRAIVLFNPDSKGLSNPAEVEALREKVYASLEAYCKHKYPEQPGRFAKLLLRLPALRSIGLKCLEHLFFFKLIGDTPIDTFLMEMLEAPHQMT
Compound,activation,Potency
CCCCNc1ccc(C(=O)OCCN(CC)CC)cc1,-4.57% [at 35.3 µM] (inactive),–
CC1=C(O)C(=O)OC1C (centres undefined),7.33% (inactive),–
C=CCCC=C,1.03% (inactive),–
CC(C)C(=O)OC/C=C/c1ccccc1,3.93% (inactive),–
NS(=O)(=O)c1cc(-c2nn[nH]n2)c(NCc2cccs2)cc1Cl,4.89% [at 35.3 µM] (inactive),–
CCc1nnc(NS(=O)(=O)c2ccc(N)cc2)s1,1.9% [at 35.3 µM] (inactive),–
NC1=NCC2c3ccccc3Cc3ccccc3N12 (centres undefined),9.13% [at 35.3 µM] (inactive),–
O=CCCc1ccccc1,–,19.5 µM (active)
CCOC(=O)c1ccccc1O,11.8% [at 35.3 µM] (inactive),–
Cc1cccc(C)c1NC(=O)CN1CCCCCC1,2.76% [at 35.3 µM] (inactive),–
CCOc1ccc2nc(N)sc2c1,-9.95% (inactive),–
FC(F)(F)C(F)(F)C(F)(F)C(F)(F)C(F)(F)C(F)(F)C(F)(F)C(F)(F)Br,-0.871% [at 35.3 µM] (inactive),–
CC(=O)Oc1cc(C(C)C)c(OCCN(C)C)cc1C,1.17% [at 35.3 µM] (inactive),–
CCN1CC(CCN2CCOCC2)C(c2ccccc2)(c2ccccc2)C1=O (centres undefined),0.515% [at 35.3 µM] (inactive),–
O=C1CCCCC1C1CCCCC1 (centres undefined),4.78% (inactive),–
C[C@@H](N)C(=O)O,-3.76% [at 35.3 µM] (inactive),–
CCCCC(=O)O[C@]1(C(=O)CO)[C@H](C)C[C@H]2[C@@H]3CCC4=CC(=O)C=C[C@]4(C)[C@@]3(F)[C@@H](O)C[C@@]21C,4.68% [at 35.3 µM] (inactive),–
CC(=O)OC(C)OC(C)=O,–,2.01 µM (active)
CS(=O)(=O)c1ccc([C@@H](O)[C@@H](CF)NC(=O)C(Cl)Cl)cc1,3.62% [at 35.3 µM] (inactive),–
CC1(C)C(=O)N(Cl)C(=O)N1Br,-1.06% (inactive),–

Compound,activation,Potency
CC(C)Nc1nc(N)nc(Cl)n1,16.3% (inactive),–
CCC1(C)NC(=O)NC1=O (centres undefined),1.58% (inactive),–
N#Cc1ccc(C(c2ccc(C#N)cc2)n2cncn2)cc1,7.92% [at 35.3 µM] (inactive),–
C1CCOC1,-5.62% (inactive),–
CN1CCN(N)CC1,8.54% [at 35.3 µM] (inactive),–
Cc1cc2nc(N)sc2cc1C,-7.76% (inactive),–
CN(C)CCOc1ccccc1Cc1ccccc1,-12.8% [at 35.3 µM] (inactive),–
Cc1ccc(C)c(N)c1,-11.2% (inactive),–
COc1cc(N)c(Cl)cc1C(=O)NC1CCN(Cc2ccccc2)CC1,-1.61% [at 35.3 µM] (inactive),–
CN(C)CC[C@@H](c1ccc(Cl)cc1)c1ccccn1,1.59% [at 35.3 µM] (inactive),–
Cc1onc(-c2ccccc2)c1C(=O)Cl,6.48% [at 35.3 µM] (inactive),–
CC(C)S,-0.539% (inactive),–
O=C(O)[C@@H](O)[C@H](O)[C@H](O)[C@@H](O)C(=O)O,13.8% [at 35.3 µM] (inactive),–
CCCCCCCCCC/C=C/C#N,-10.8% (inactive),–
Cc1c(C(=O)NCCO)[n+](=O)c2ccccc2n1[O-],4.62% [at 35.3 µM] (inactive),–
OCC(CBr)(CBr)CBr,7.89% (inactive),–
COC(=O)c1ccc2cc(C(=O)OC)ccc2c1,0.118% [at 15.8 µM] (inactive),–
CCCCC1CCC(=O)O1 (centres undefined),-0.207% (inactive),–
CCOC(=O)C(Br)c1ccccc1 (centres undefined),-4.53% (inactive),–
